The supplement of paper PMC10849652
Targets with a hit are over-represented here; the source holds about 8,800 in all. About 0.5% of all pairs of compound and target were hits.

Key:
Assay in all cases: log2 fold change, soluble protein after heating vs DMSO (PISA); higher = thermal stabilisation; K562 lysate, 10 uM; active = over 0.2 and 3.5 SD of the protein, either way, in both replicates (recomputed)
[1] = compound: NCC(=O)Nc1ccc(-n2nc(C(F)(F)F)cc2-c2ccc3c(ccc4ccccc43)c2)cc1
Procedure, shortened: (§1)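 Pellets of K562 cells were dounce-homogenised in PBS pH 7.4 with 1 mM MgCl2, and the crude extract was held at 1 mg/mL protein for a 30 min treatment with 10 μM compound. Aliquots were heated for 3 min over 48°C-58°C and pooled before NP-40 was added to 0.5% at 4°C. The supernatant from 21,000xg for 90 min was quantified by TMTpro 16plex LC-MS/MS with channel sums equalised. Values are reported from duplicates as log-two fold change in thermal stability relative to solvent controls.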

vorinostat = compound: O=C(CCCCCCC(=O)Nc1ccccc1)NO [vorinostat]
Procedure, shortened: as §1

silmitasertib = compound: O=C(O)c1ccc2c(c1)nc(Nc1cccc(Cl)c1)c1ccncc12 [silmitasertib]
Procedure, shortened: as §1

[2] = compound: O=C1NC(=O)C(c2cnc3ccccn23)=C1c1cn2c3c(cc(F)cc13)CN(C(=O)N1CCCCC1)CC2
Procedure, shortened: as §1

entospletinib = compound: c1cn2cc(-c3ccc4cn[nH]c4c3)nc(Nc3ccc(N4CCOCC4)cc3)c2n1 [entospletinib]
Procedure, shortened: as §1

Measured: log2 fold change

ZDHHC18 (UniProt Q9NUE0)
Chain of UniProt Q9NUE0 (Q9NUE0 whole entry, looked up): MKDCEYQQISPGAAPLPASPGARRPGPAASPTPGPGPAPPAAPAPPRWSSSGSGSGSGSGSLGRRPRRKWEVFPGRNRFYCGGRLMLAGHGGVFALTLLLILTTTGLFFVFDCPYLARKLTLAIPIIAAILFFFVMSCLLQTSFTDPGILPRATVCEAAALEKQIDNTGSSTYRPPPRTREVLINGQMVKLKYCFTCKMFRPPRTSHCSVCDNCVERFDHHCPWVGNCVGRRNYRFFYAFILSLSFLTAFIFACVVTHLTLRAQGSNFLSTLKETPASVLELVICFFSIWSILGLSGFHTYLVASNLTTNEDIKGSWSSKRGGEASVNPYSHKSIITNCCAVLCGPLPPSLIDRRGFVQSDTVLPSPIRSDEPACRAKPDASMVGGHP
inactive: [1] -0.064 | vorinostat -0.162 | silmitasertib 0.163 | [2] 0.009 | entospletinib 0.034
